Only some compounds are listed: those with a hit (about 2.6% of all), similar ones and a draw of the others.
TLR4-MyD88 BLA – blocks binding of human TLR4 to MyD88; O00206+Q99836; HeLa CL3-4 TLR4/MyD88 BLA complementation, FRET ratio; inhibition, % at 8.4 µM; 200,000 compounds, 0.18% hits; AID 861; in the data active = inhibition above about 25%;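 note: 0% = vehicle and 100% = reference inhibitor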
PRMT1 FP inh – blocks human protein arginine methyltransferase 1. Q99873. recombinant PRMT1, activity-based probe fluorescence polarization. inhibition, % at 2.79 µM. 370,000 compounds, 1.3% hits;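 active = inhibition above about 21% made by adding two undisclosed values, limit read from the data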
Exocytosis inh – lytic granule exocytosis inhibition; TALL-104 LAMP-1 surface exposure, flow cytometry; cells stimulated with thapsigargin and PMA; 360,000 compounds, 0.66% hits; inhibition, % at 10 µM; AID 651702;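 active = inhibition above about 55%, limit read from the data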
NOD2-RIPK2 inh – blocks binding of human NOD2 to RIPK2; inhibition, % at 4.98 µM; CHO BLA complementation NOD2-RIPK2, CCF4 ratio; 360,000 compounds, 0.38% hits; O43353; in the data active = inhibition above about 21%;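 note: 0% = vehicle only and 100% = reference blocker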
Target sequence (O43353 whole entry, looked up): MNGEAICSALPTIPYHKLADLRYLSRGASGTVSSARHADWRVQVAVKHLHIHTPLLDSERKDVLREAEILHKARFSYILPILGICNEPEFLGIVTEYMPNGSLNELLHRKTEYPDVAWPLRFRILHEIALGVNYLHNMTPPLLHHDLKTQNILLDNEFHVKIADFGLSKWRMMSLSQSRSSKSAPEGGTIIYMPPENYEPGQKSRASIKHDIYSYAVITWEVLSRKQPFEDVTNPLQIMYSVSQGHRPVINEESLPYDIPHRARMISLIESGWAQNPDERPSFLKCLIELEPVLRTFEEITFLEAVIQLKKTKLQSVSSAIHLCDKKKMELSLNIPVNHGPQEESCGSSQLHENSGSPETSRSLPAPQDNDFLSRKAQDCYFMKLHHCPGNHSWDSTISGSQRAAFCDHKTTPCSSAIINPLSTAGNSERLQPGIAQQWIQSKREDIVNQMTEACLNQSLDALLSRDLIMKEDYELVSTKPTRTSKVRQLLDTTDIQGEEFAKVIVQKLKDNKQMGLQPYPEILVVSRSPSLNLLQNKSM
ABHD5-PLIN5 inh – ABHD5-PLIN5 protein interaction inhibition | AID 602281 | 360,000 compounds, 0.78% hits | inhibition, % at 4 µM | Split G. princeps luciferase complementation, luminescence, 4 h | Q00G26+Q8WTS1;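 active = inhibition above the mean inhibition across every tested compound plus 3 SD, cut at about 22% in these data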;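 note: 0% = DMSO only wells and the 100% control is not disclosed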
TLR9-MyD88 block – blocks human TLR9 binding to MyD88; CHO BLA complementation TLR9-MyD88, CCF4 FRET ratio; inhibition, % at 4.98 µM; 340,000 compounds, 0.21% hits; AID 504734;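 active = inhibition above the mean over all tested compounds plus 3 SD, cut at about 21% in these data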;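 note: 0% = DMSO only wells and 100% = clavulanate BLA inhibitor control wells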
ABHD5 PLIN5 conf – ABHD5-PLIN5 interaction inhibition, confirmed. shares compounds with ABHD5-PLIN5 inh. biochemical ABHD5-PLIN5 interaction, luminescence. inhibition, % at 4 µM. 2,200 compounds, 67% hits. AID 651612; in the data active = inhibition above about 23%;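 note: 0% = DMSO vehicle wells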
HNF4 split-luc – counter-screen for ABHD5-PLIN5 inhibitors: HNF4 split-luciferase; HNF4 dimerization, luminescence, biochemical; shares compounds with ABHD5-PLIN5 inh; AID 651674; 2,200 compounds, 77% hits; inhibition, % at 4 µM;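 active = mean inhibition across replicate wells exceeding the computed hit threshold, cut at about 13% in these data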;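 note: light from luciferase halves that rejoin when HNF4 fusion proteins dimerize; 0% = DMSO only wells and the 100% control is not given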
* hit, by the source's call; nt = no result given.

SMILES	TLR4-MyD88 BLA	PRMT1 FP inh	Exocytosis inh	NOD2-RIPK2 inh	ABHD5-PLIN5 inh	TLR9-MyD88 block	ABHD5 PLIN5 conf	HNF4 split-luc
O=C(N[C@H](C(=O)N1CCC[C@H]1C(=O)NC1CCCC1)C1CCCCC1)c1ccccc1	nt	0.3	nt	nt	nt	nt	nt	nt
O=C(CCCN1C(=O)S/C(=C\C=C\c2ccccc2)C1=O)Nc1ccc(C(=O)O)cc1	nt	-0.1	7.7	-2.9	34.2*	-3.4	19.0	19.5*
Cc1ccc2c(c1)C(=O)C(=O)N2Cc1ccc(Cl)cc1	nt	-2.0	-5.5	20.4	33.2*	-5.5	36.6*	51.6*
Cc1ccc([N+](=O)[O-])cc1NC(=O)CSc1nncn1-c1ccccn1	nt	-0.7	-18.5	-9.4	23.9*	1.0	-2.3	5.1
O=C/C(=C\Nc1ccccn1)c1nc2ccccc2o1	5.8	1.4	-1.9	0.0	23.9*	-4.9	20.8	26.6*
CCN(CC)CCC(C)OC(c1ccccc1)c1ccccc1 (configuration not stated)	nt	2.9	-0.3	0.5	23.5*	-1.9	77.2*	30.6*
CN(C)CCCCOc1ccc(F)cc1	-0.6	1.4	-1.8	-8.0	-7.1	-9.4	nt	nt
COc1ccc(/C=C/C(=O)NCc2ccc3c(c2)OCO3)cc1OC	nt	1.2	1.2	-2.3	96.2*	3.3	4.6	1.2
CC(=O)c1ccc(S(=O)(=O)NCC2CCN(C(=O)C(=O)c3cc4ccccc4o3)CC2)cc1	nt	12.3	nt	nt	nt	nt	nt	nt
Cc1nnc(SCC(=O)Nc2sc3c(c2C(N)=O)CCCC3)[nH]c1=O	5.9	4.8	-1.2	3.6	2.6	4.7	nt	nt
C[C@@H]1CCCCO[C@@H](CN(C)C(=O)NC2CCCCC2)[C@@H](C)CN([C@H](C)CO)C(=O)c2cc(N(C)C)ccc2O1	nt	-1.8	nt	nt	nt	nt	nt	nt
O=C(CNC(=O)c1ccc(Br)cc1)NC1=NCCS1	nt	-3.4	-2.1	-1.0	4.6	6.6	nt	nt
CCOC(=O)c1c(CSC(=N)N)n(-c2ccccc2)c2cc(Br)c(OC(C)=O)cc12	nt	2.0	80.6*	15.9	32.2*	-4.8	29.5*	30.2*
O=C(CC1S/C(=N/N=C/c2c[nH]c3ccccc23)NC1=O)Nc1ccccc1 (configuration not stated)	13.2	2.3	-1.7	0.8	23.2*	-9.6	19.6	11.3
c1ccc(CNc2nc3ccccc3[nH]2)cc1	-3.9	1.9	-1.0	-2.2	10.1	-2.5	nt	nt
O=[N+]([O-])c1ccc2c(c1)CO[C@]21O[C@H](CCO)C[C@H](O)[C@H]1O	nt	5.3	nt	nt	nt	nt	nt	nt
COc1ccccc1NC(=O)OCCN1CCCC12CCC(c1ccccc1)CC2 (configuration not stated)	nt	7.1	nt	nt	nt	nt	nt	nt
COc1ccc(/C=C/C(=O)c2cc(F)ccc2OC(=O)c2ccc(OC)c(OC)c2)cc1OC	-7.4	-2.3	-1.3	3.1	46.0*	-6.6	76.6*	52.4*
O=C(/C=C/c1ccccc1Cl)c1ccccc(=O)c1O	-0.9	10.3	1.1	-4.2	33.4*	-13.5	59.2*	43.5*
Cc1ccc(/C(O)=C2/C(=O)C(=O)OC2c2ccc(Cl)cc2)cc1 (configuration not stated)	8.6	0.2	-0.4	3.7	31.6*	-4.7	57.4*	36.6*
Cc1ccc(C(C[N+](=O)[O-])n2nc(C)cc2C)cc1 (configuration not stated)	19.2	0.0	8.8	-5.3	4.3	-2.4	nt	nt
O=S(=O)(c1sccc1Br)n1c(CN2CCOCC2)nc2ccccc21	nt	0.7	nt	nt	nt	nt	nt	nt
O=C(Nc1cccc(F)c1)/C(=C\c1ccco1)NC(=O)c1ccco1	nt	23.9*	-0.5	-3.4	27.2*	0.0	3.4	0.3
